Measured values taken from the supplement of paper PMC10849652.
Of roughly 8,800 targets only a part is listed; those with a hit were picked by preference. About 0.5% of all pairs of compound and target were hits. Values without a mark were called inactive.

What was measured:
Assay in all cases: log2 fold change, soluble protein after heating vs DMSO (PISA); higher = thermal stabilisation; K562 lysate, 10 uM; active = over 0.2 and 3.5 SD of the protein, either way, in both replicates (recomputed)
[1] = compound: CCCS(=O)(=O)Nc1ccc(F)c(C(=O)c2c[nH]c3ncc(-c4ccc(Cl)cc4)cc23)c1F [vemurafenib]
In short: (§1)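 A 30 min treatment with 10 μM compound was applied to crude K562 extract at 1 mg/mL protein in PBS pH 7.4 with 1 mM MgCl2. Heating for 3 min spanned 48°C-58°C, after which aliquots were pooled, adjusted to 0.5% NP-40 at 4°C and spun at 21,000xg for 90 min. TMTpro 16plex LC-MS/MS of the supernatant, with channel sums equalised, gave values recorded as log-two fold change in thermal stability against solvent controls, from duplicates.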

[2] = compound: CCCS(=O)(=O)Nc1ccc(F)c(C(=O)c2c[nH]c3ncc(Cl)cc23)c1F
In short: as §1

[3] = compound: CCN(CCCOc1ccc2c(Nc3cc(CC(=O)Nc4cccc(F)c4)[nH]n3)ncnc2c1)CCOP(=O)(O)O [barasertib]
In short: as §1

[4] = compound: CC[C@@H]1C(=O)N(C)c2cnc(Nc3ccc(C(=O)NC4CCN(C)CC4)cc3OC)nc2N1C1CCCC1
In short: as §1

[5] = compound: CC[C@@H]1C(=O)N(C)c2cnc(Nc3ccc(C(=O)N[C@H]4CC[C@H](N5CCN(CC6CC6)CC5)CC4)cc3OC)nc2N1C(C)C [volasertib]
In short: as §1

[6] = compound: CCn1c(C(=O)N(C2CC2)C2CC2)cc2c3c(ncn3C)c(Nc3cc(C)n(C)n3)nc21
In short: as §1

[7] = compound: CCn1cc(-c2ccnc3[nH]c(-c4cccc(CN(C)C)c4)cc23)c(-c2ccc(NC(=O)N(C)C)cc2)n1
In short: as §1

[8] = compound: CN1CCC(CNc2ccc3ncc(-c4cccc(OC(F)(F)F)c4)n3n2)CC1
In short: as §1

[9] = compound: CN1CCN(CCOc2cc(OC3CCOCC3)c3c(Nc4c(Cl)ccc5c4OCO5)ncnc3c2)CC1 [saracatinib]
In short: as §1

[10] = compound: CN1CCN(c2nc(C3=C(c4c[nH]c5ccccc45)C(=O)NC3=O)c3ccccc3n2)CC1 [sotrastaurin]
In short: as §1

Sequence of UniProt Q96NW4 (Q96NW4 whole entry, looked up): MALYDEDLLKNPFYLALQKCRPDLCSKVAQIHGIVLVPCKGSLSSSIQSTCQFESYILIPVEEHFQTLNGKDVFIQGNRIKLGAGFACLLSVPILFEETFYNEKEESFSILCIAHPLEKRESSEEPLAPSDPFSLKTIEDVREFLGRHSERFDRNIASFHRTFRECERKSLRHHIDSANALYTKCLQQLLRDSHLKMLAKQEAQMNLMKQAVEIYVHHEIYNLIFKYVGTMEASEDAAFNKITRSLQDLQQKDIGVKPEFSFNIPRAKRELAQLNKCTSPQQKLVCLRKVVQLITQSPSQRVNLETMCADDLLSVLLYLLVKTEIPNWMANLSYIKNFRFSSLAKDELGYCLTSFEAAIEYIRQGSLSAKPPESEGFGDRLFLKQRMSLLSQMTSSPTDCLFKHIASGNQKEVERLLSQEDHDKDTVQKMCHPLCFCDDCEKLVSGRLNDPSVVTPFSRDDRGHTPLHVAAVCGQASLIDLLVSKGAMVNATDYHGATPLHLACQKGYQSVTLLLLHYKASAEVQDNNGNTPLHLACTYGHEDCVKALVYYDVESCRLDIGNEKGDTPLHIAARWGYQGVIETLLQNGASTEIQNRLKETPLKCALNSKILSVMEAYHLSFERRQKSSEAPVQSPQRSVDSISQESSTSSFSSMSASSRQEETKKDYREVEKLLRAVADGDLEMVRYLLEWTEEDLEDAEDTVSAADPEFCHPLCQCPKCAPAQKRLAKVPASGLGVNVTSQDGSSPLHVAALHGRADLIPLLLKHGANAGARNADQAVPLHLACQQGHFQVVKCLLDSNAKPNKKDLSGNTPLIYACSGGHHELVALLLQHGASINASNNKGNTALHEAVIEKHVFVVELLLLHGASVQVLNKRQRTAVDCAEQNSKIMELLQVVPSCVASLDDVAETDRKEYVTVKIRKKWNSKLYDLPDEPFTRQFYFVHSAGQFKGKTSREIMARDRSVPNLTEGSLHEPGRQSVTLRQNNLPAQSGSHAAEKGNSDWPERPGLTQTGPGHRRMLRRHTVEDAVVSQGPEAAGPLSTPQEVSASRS
Sequence of UniProt Q9NXU5 (Q9NXU5 whole entry, looked up): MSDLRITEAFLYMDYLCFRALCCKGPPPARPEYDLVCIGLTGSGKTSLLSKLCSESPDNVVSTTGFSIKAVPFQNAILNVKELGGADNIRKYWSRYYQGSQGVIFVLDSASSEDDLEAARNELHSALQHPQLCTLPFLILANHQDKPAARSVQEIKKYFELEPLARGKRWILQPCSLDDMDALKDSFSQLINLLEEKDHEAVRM
Sequence of UniProt Q99758 (Q99758 whole entry, looked up): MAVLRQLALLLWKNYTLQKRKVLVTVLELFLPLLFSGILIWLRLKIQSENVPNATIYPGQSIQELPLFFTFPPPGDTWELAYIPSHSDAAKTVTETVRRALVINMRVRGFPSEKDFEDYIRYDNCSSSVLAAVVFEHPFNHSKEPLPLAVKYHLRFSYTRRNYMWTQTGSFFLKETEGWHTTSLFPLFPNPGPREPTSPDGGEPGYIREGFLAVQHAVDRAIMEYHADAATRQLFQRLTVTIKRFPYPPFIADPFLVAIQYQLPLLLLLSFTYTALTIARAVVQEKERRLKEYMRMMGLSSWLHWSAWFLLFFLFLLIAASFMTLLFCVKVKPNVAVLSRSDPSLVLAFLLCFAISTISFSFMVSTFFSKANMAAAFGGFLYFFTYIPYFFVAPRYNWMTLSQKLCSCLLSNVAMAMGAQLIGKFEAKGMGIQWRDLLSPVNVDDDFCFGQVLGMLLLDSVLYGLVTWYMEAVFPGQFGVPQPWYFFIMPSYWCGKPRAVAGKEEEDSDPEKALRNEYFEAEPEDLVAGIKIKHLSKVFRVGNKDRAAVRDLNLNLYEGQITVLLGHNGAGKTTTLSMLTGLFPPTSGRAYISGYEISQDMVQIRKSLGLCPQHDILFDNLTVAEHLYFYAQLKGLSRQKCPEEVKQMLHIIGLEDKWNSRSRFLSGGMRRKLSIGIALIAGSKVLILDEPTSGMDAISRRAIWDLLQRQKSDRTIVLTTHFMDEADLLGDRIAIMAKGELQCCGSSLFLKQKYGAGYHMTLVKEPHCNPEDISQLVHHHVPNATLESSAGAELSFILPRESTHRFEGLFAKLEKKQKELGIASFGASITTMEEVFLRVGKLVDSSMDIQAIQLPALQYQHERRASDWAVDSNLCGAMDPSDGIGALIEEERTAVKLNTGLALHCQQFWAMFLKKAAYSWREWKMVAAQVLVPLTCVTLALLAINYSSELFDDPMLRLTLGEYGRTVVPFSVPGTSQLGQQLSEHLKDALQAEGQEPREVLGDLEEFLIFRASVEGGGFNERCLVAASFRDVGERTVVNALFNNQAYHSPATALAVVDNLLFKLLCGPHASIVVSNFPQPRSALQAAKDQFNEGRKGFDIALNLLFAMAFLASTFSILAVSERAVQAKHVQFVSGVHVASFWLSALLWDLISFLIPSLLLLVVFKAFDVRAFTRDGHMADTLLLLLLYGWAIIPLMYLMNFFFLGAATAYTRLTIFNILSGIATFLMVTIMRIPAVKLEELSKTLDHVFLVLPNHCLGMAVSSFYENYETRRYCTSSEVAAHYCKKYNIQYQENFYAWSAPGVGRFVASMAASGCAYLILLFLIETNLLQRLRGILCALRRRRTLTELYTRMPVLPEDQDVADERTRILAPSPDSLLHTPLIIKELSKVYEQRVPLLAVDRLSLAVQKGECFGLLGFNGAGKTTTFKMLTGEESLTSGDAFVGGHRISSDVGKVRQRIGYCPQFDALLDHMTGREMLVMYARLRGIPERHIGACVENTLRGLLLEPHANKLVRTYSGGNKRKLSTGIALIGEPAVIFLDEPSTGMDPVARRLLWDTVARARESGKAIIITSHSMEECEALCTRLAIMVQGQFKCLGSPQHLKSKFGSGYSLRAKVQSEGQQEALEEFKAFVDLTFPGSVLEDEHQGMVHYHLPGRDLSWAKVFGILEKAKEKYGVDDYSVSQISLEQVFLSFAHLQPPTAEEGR
Sequence of UniProt P54886 (P54886 whole entry, looked up): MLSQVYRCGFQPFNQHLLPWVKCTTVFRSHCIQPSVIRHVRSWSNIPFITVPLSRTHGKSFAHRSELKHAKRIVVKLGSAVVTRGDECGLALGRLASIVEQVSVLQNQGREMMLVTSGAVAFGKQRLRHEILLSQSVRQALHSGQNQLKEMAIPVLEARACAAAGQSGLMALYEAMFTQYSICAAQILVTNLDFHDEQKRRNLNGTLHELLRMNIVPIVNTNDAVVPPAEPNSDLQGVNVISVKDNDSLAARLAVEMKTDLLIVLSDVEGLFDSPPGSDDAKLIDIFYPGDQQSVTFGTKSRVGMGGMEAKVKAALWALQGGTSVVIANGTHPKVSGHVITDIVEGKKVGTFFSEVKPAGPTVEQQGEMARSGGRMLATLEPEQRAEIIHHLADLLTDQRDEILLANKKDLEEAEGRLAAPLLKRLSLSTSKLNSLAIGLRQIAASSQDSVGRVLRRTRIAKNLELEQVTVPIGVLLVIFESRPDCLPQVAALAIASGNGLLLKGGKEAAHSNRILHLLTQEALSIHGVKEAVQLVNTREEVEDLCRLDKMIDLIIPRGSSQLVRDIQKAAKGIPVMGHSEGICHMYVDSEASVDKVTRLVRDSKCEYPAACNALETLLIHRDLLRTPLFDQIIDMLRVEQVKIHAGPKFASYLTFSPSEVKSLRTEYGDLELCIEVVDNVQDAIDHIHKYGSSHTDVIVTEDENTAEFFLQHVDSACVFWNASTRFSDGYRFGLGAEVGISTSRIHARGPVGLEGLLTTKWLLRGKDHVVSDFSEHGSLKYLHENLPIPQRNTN
Sequence of UniProt Q13155 (Q13155 whole entry, looked up): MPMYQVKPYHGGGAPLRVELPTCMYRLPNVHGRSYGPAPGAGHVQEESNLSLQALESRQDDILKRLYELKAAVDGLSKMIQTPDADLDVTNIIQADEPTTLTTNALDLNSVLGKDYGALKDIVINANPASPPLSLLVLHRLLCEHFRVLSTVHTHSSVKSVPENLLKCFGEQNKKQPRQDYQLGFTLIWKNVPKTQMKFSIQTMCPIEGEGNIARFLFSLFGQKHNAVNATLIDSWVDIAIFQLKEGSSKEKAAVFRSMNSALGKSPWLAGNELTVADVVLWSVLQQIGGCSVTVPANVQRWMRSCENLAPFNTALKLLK
Sequence of UniProt O75843 (O75843 whole entry, looked up): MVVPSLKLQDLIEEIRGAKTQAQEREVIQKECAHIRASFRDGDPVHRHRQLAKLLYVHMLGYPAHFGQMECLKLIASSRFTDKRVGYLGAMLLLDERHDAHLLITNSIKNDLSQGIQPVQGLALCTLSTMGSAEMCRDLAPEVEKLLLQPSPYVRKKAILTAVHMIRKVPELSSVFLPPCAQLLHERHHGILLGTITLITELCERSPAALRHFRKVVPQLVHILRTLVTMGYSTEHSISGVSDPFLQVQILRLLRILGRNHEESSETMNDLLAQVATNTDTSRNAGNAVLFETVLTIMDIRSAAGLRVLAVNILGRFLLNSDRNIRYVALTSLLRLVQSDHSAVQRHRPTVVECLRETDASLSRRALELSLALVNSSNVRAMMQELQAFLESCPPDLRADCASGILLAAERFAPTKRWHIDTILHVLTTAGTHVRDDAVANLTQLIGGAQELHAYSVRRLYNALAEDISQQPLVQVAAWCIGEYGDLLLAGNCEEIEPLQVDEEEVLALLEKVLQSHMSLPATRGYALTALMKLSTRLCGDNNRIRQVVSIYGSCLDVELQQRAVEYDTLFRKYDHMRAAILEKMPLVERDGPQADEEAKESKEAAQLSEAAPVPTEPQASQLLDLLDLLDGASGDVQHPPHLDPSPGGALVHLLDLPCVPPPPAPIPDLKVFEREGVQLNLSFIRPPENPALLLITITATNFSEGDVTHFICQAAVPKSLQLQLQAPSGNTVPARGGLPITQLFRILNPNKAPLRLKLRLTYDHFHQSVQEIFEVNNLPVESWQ
Sequence of UniProt P07311 (P07311 whole entry, looked up): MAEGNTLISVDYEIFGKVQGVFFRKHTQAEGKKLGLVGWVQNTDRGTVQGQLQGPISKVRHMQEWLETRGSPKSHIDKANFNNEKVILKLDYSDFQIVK

Row | Target | log2 fold change [1] | log2 fold change [2] | log2 fold change [3] | log2 fold change [4] | log2 fold change [5] | log2 fold change [6] | log2 fold change [7] | log2 fold change [8] | log2 fold change [9] | log2 fold change [10]
1 | ASCC2 (UniProt Q9H1I8) | 0.037 | 0.069 | 0.025 | -0.054 | -0.024 | 0.007 | 0.051 | -0.103 | 0.04 | 0.027
2 | ACTG1 (UniProt I3L4N8) | 0.131 | -0.062 | 0.218 | -0.208 | -0.006 | -0.384 | 0.94 | -0.091 | -0.002 | 0.001
3 | AGPS (UniProt O00116) | 0.028 | 0.008 | -0.021 | 0.06 | 0.011 | 0.025 | -0.082 | 0.012 | -0.009 | -0.016
4 | ACYP1 (UniProt P07311) | -0.038 | -0.024 | 0.024 | -0.005 | 0.032 | 0.006 | 0.284 (active) | -0.082 | 0.003 | -0.032
5 | ARMCX5 (UniProt Q6P1M9) | 0 | 0.032 | 0.007 | -0.034 | -0.012 | -0.027 | -0.099 | -0.03 | 0.043 | –
6 | AKR1C2 (UniProt P52895) | 0.001 | 0.018 | -0.008 | 0.008 | -0.018 | -0.043 | -0.369 (active) | 0.148 | 0.062 | 0.006
7 | AIMP2 (UniProt Q13155) | -0.026 | 0.022 | 0.031 | -0.131 | -0.063 | -0.019 | -0.008 | -0.079 | 0.018 | 0.015
8 | AHCYL1 (UniProt O43865) | 0.018 | 0.021 | -0.001 | 0.001 | -0.073 | -0.021 | -0.055 | -0.012 | -0.021 | 0.006
9 | ANXA2 isoform 2 (UniProt P07355) | -0.03 | -0.004 | -0.021 | 0 | 0.017 | 0.033 | -0.003 | -0.02 | 0.013 | -0.012
10 | AK4 (UniProt P27144) | -0.068 | 0.018 | 0.11 | -0.057 | -0.024 | 0.023 | -0.036 | -0.002 | -0.016 | 0.05
11 | AKT2 (UniProt P31751) | 0.008 | 0 | -0.026 | -0.024 | -0.031 | 0.025 | 0.007 | 0.004 | -0.011 | 0.017
12 | ANKRD30B (UniProt Q9BXX2) | 0.136 | 0.024 | 0.047 | 0.012 | 0.003 | -0.055 | -0.755 (active) | 0.281 | 0.04 | –
13 | ANKRD27 (UniProt Q96NW4) | -0.016 | 0.006 | 0.043 | 0.01 | -0.075 | 0.001 | -0.042 | -0.073 | 0.054 | -0.002
14 | ABHD17B (UniProt Q5VST6) | 0.051 | -0.002 | -0.073 | 0.234 | 0.094 | -0.034 | 0.08 | 0.054 | 0.092 | -0.002
15 | ABCD3 (UniProt P28288) | 0.078 | 0.058 | 0.053 | -0.077 | -0.029 | -0.07 | -0.054 | 0.044 | -0.071 | 0.073
16 | AP1G2 (UniProt O75843) | -0.057 | 0.044 | 0.011 | -0.014 | -0.053 | -0.003 | -0.007 | 0.032 | -0.032 | 0.022
17 | ARAF (UniProt P10398) | 0.411 (active) | 0.058 | 0.015 | -0.069 | -0.038 | -0.015 | 0.042 | 0 | 0.005 | 0.002
18 | ARL15 (UniProt Q9NXU5) | -0.057 | -0.019 | 0.002 | -0.082 | -0.009 | 0.035 | 0.765 (active) | -0.119 | -0.01 | 0.049
19 | ABCA3 (UniProt Q99758) | 0.114 | -0.044 | 0.057 | -0.009 | 0.089 | -0.163 | -0.086 | 0.051 | -0.05 | 0.031
20 | ANKRD52 (UniProt Q8NB46) | -0.052 | 0.032 | 0.029 | -0.019 | 0.097 | 0.063 | 0.061 | -0.015 | -0.022 | -0.008
21 | ALDH18A1 (UniProt P54886) | 0.052 | -0.006 | 0.033 | -0.054 | -0.033 | 0.036 | 0.009 | -0.005 | 0.003 | 0.014
22 | ARMC6 (UniProt Q6NXE6) | -0.053 | 0.02 | 0.071 | -0.136 | -0.056 | 0.019 | 0.002 | -0.035 | 0.013 | 0.019
23 | ALDH1L2 (UniProt Q3SY69) | -0.084 | -0.026 | 0.002 | -0.006 | -0.045 | 0.007 | -0.089 | -0.014 | -0.002 | 0.013
24 | AGO4 (UniProt Q9HCK5) | 0.033 | 0.003 | 0.04 | -0.003 | 0.017 | -0.003 | 0.036 | 0.041 | -0.011 | -0.021
25 | ABHD11 (UniProt Q8NFV4) | 0.062 | -0.051 | 0.093 | -0.029 | -0.082 | 0.028 | -0.109 | 0.024 | -0.026 | -0.016
26 | AGL (UniProt P35573) | -0.014 | 0.002 | -0.015 | -0.063 | -0.058 | 0.013 | 0.131 | -0.083 | 0.013 | 0.049
27 | ACACA isoform 4 (UniProt Q13085) | 0.014 | 0.024 | 0.043 | -0.062 | -0.085 | 0.056 | -0.025 | -0.067 | 0.001 | 0.011
